In the library only some 14% were active in any assay of this set; here they are far more common.
4-MU autofl = compounds fluorescent in 4-MU spectral region. compound autofluorescence, 340/450 nm, 4-MU equivalents; hits give high values. max dye-equivalent concentration, M. 59,000 compounds, 11% hits; in the data active = max dye-equivalent concentration above about 10 nM; inconclusive = mostly about 1.1 nM to 9.6 nM
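Compounds in 100 mM Tris, pH 8.0, sat 15 min at room temperature before fluorescence was read at 340 nm excitation/450 nm emission; a per-plate six-point 4-MU standard curve converted signals to dye-equivalent concentration at each compound concentration.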
A350 fluor = compound fluoresces in the Alexa 350 spectral region. 59,000 compounds, 11% hits. Compound autofluorescence, 340/450 nm, Alexa 350 dye-equivalents; hits give high values. AID 590. max dye-equivalent concentration, M; in the data active = max dye-equivalent concentration above about 10 nM; inconclusive = mostly about 1.1 nM to 9.6 nM
HADH2 inhib = blocks human hydroxyacyl-CoA dehydrogenase type II; 73,000 compounds, 3.4% hits; recombinant HADH2, NADH fluorescence, beta-hydroxybutyryl-CoA; AID 886; Q99714; Potency, µM (doses to about 57.1 µM), actives largely listed as inhibitors; note: nearly all actives have a fitted effect of over 60% in size
Target sequence (Q99714 whole entry, looked up, one chain of several): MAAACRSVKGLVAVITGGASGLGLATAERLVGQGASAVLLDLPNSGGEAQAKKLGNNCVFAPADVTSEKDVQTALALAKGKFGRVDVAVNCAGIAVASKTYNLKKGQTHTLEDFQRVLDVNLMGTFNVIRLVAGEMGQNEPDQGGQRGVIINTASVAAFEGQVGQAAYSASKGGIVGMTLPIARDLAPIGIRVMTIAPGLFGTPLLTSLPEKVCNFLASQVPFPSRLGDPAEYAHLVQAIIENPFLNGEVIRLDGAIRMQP
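20 nM HADH2 + cpd, 15 min RT; add 1 mM NAD+/90 uM beta-hydroxybutyryl-CoA; kinetic fluorescence 360/450 nm, 4 min. Tris-HCl pH 9.0, 0.01% Tween-20.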
CRE Fsk mod = modulators of forskolin-stimulated CRE signaling in CHO cells | CHO CRE-bla reporter (cAMP response element driving beta-lactamase), forskolin EC10, beta-lactamase ratio | Potency, µM (highest dose often 38.2 µM), actives largely listed as activators | 71,000 compounds, 2.5% hits | AID 662; active = well fitted activation curve with a large enough effect in the signal ratio, with a control signal flat, not every such curve was filed as active; inconclusive = small, poorly fitted or top-dose-only effect, or effect the other way, or a change in a side signal; the % refers to the signal ratio
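CRE-bla CHO cells stimulated with EC10 NKH 477 (water-soluble forskolin) and compound titrations, 3 h at 37C; beta-lactamase read with CCF4 after 2 h at room temperature. Activity from 460/530 nm emission ratio, AC50 values for positive or negative modulation.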
AID923 = qHTS Assay for Allosteric/Competitive Inhibitors of Caspase-1: Spectroscopic Profiling in AFC Spectral Region; compound fluorescence, AFC spectral region (405/520 nm); Potency, µM (top dose mostly 57.5 µM), most hits filed as activators; 75,000 compounds, 1.1% hits; AID 923, 2007
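Baseline compound fluorescence (AFC region, 405 nm ex/520 nm em) taken from the intercept of kinetic reads with 50 nM caspase-1 and 5 uM Ac-WEHD-AFC; normalized to an on-plate AFC standard curve; compounds titrated up to 57 uM.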
HSD17B inhib = HSD17B dehydrogenase inhibition; 75,000 compounds, 7.6% hits; Q99714; Potency, µM (doses to about 57.1 µM), hits mostly inhibitors; recombinant HSD17B10, NADH fluorescence kinetic;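 note: the protocol describes HADH2 (HSD17B10) and not the HSD17B4 of the title; nearly all actives have a fitted effect of over 70% in size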
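Enzyme plus compound, 15 min room temperature; substrate mix added (NAD+ 1 mM, beta-hydroxybutyryl-CoA 90 uM final); plates read kinetically for NADH fluorescence. HADH2 was His-tagged, E. coli-derived, 20 nM.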
Numbers stand for hits; 0 = inactive; ? = inconclusive; - = no result shown; [ ] = dose if it differs, or a comment. Unless noted, calls come from the whole dose curve; as a rule, active = well fitted curve in the direction sought with a large enough effect; inconclusive = small, poorly fitted or top-dose-only effect, or another doubt; inactive = no such curve, though single readings can be large; an effect the other way counts as inactive or inconclusive.

SMILES	4-MU autofl	A350 fluor	HADH2 inhib	CRE Fsk mod	AID923	HSD17B inhib
CCOC(=O)N1CCN(Cc2nc3c(c(=O)n(C)c(=O)n3C)n2Cc2cccc(C)c2)CC1	0	0	0	?	0	0
CCOc1nc(-c2ccc(OC)cc2)ccc1-c1noc(-c2cccnc2)n1	1.37e-08M	1.3e-08M	0	0	0	0
CCOC(=O)CC(C(=O)OCC)P(=O)(c1ccccc1)c1ccccc1 (configuration not stated)	-	-	0	0	0	0
C=C(C)COc1ccc2c3c(c(=O)oc2c1OCC(=C)C)CCC3	-	-	0	?	0	?
Cc1cccc2cc3c(nc12)SC(=NCC1CCCO1)N(Cc1ccco1)C3 (configuration not stated)	?	1e-08M	10µM	?	0	32µM
Clc1ccc(-c2nnc3sc(-c4ccc(Br)o4)nn23)c(Cl)c1	0	0	0	?	0	0
O=c1nc(-c2ccccc2)c2ccccc2[nH]1	2e-07M	1.7e-07M	0	0	0	25µM
Clc1ccccc1-c1nnc2sc(-c3ccc4c(c3)OCO4)nn12	?	?	1.3µM	?	0	32µM
O=c1c2c(nc3c(-c4ccc(Cl)cc4)c[nH]n13)CCCC2	?	?	16µM	0	0	6.3µM
Cc1cccc(-n2ncc3c(NCc4ccccc4)ncnc32)c1	-	-	?	?	0	25.1µM
CCn1c(CC(=O)Nc2ccc(C)cc2)nnc1SCC(=O)N1CCN(c2ccccc2)CC1	0	0	0	0	0	0
Oc1cc(O)cc(/C=C\c2ccc(O)c(O)c2)c1	1.7e-08M	1.6e-08M	2µM	0	0	32µM
COc1ccccc1-c1nnc(NC(=O)c2ccc(S(=O)(=O)N(C)Cc3ccccc3)cc2)o1	0	0	0	0	0	0
CCN1CCN(C(=O)C(NS(=O)(=O)c2ccc3nc(C)sc3c2)C(C)C)CC1 (configuration not stated)	-	-	0	0	0	0
CCC(C)NC(=O)c1ccccc1C(=O)NC(C)CC (configuration not stated)	0	0	0	?	0	0
Cc1nn(-c2ccc(F)cc2)c2sc(C(=O)O)cc12	0	?	0	6.31µM	0	0
Cc1ccccc1NC(=O)CCN1CCN(Cc2ccccc2)CC1	-	-	0	-	0	0
OCC1OC(c2ccccc2)C=CC1Oc1cc(Cl)cc(Cl)c1 (configuration not stated)	-	-	0[11.4 µM]	-	0[11.5 µM]	0[11.4 µM]
Cc1cccc(-n2ncc3c(NCc4ccccn4)ncnc32)c1	0	?	0	?	0	20µM
c1cc2c(cc1-c1cnc3n1CCC3)OCCO2	0	0	0	?	0	32µM
c1ccc2c(c1)CN1CCCC1=N2	-	-	-	-	0	0
COc1ccc2oc(C(=O)C3CC3)c(N)c2c1	7.2e-08M	7.2e-08M	0	0	0	?
CCCCC(CC)CNC(=O)c1cccs1 (configuration not stated)	-	-	0[11.4 µM]	?	0	0
CCCNc1ncccc1C(N)=O	2.2e-07M	2.1e-07M	0	0	0	25µM
Cc1cc(C)n2nc(SCC(=O)NCc3ccco3)nc2n1	0	0	0	?	0	0
SMILES	4-MU autofl	A350 fluor	HADH2 inhib	CRE Fsk mod	AID923	HSD17B inhib
C=CCn1c(SCC(=O)Nc2ccccc2CC)nnc1-c1ccncc1	0	?	0	0	0	0
CCCCS(=O)(=O)NC1=NCN(CCO)CN1	0	0	0	?	0	0
OC1CN=C2CCCc3c2n(c2ccc(Cl)cc32)C1 (configuration not stated)	6.06e-08M	8.09e-08M	?	?	0	31.6µM
Cc1sc2ncnc(OCC(=O)NCC3CCCO3)c2c1C (configuration not stated)	0	0	0	0	0	0
O=C(O)c1ccccc1/C=N\N=C1c2ccccc2-c2ccccc21	0	0	0[11.4 µM]	0[7.6 µM]	0[11.5 µM]	0[11.4 µM]
CCN(CC)Cc1c(O)ccc2c(C)c(CC(=O)OC)c(=O)oc12	1.1e-05M	1.2e-05M	-	-	-	-
O=C1c2ccccc2NC(c2ccc3c(c2)OCO3)N1O (configuration not stated)	?	?	0	0	0	0
COc1cc([C@@H]2[C@H]3CN(C)CC=C3C(C#N)=C(N)C2(C#N)C#N)cc2c1OCO2	1.16e-07M	1.34e-07M	-	-	-	-

Assay outcomes (PubChem BioAssay)
